# Screening data (PubChem)
# D2 PAM-1: positive allosteric modulators of human D2 dopamine receptor | HEK293 T-REx D2, calcium flux, EC20 dopamine potentiation | potentiation, % at 10 µM | 340,000 tested, 0.34% active | AID 485347;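 active means potentiation over 3 SD above the plate norm, cut at about 30% in these data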; further: 0% is about no effect
# Target sequence (P14416 whole entry, looked up): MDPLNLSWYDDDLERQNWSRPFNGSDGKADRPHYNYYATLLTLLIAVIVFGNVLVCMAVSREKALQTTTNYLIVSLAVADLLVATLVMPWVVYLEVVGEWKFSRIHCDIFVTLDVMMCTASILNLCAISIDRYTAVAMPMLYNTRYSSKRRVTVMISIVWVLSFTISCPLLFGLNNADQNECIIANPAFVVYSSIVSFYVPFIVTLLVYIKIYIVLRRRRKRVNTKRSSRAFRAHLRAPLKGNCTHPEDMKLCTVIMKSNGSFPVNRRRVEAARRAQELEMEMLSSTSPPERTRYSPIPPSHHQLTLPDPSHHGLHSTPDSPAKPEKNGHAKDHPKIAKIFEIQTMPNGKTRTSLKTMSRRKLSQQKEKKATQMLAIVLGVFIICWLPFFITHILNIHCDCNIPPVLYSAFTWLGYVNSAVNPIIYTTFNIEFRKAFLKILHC
#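 Potentiation of an EC20 dopamine calcium response measured kinetically over 180 s, after a preceding 180 s compound-only read flagging agonists. Cells: inducible Hek293 Trex D2 line, 4000/well, cultured overnight at 30 C before dye loading.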
# D2 antagonist: D2 dopamine receptor (human) antagonism. P14416. HEK293 TREx D2 cells, calcium flux, dopamine EC80. inhibition, % at 10 µM. 340,000 tested, 2% active. AID 485344; in the data active means inhibition above about 30%; inactive means below that, where a call was filed; further: 0% is about no effect
#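 Compounds are added to dye-loaded, induced HEK293 T-REx cells coupled to calcium release via D2; after a 3 min kinetic read an EC80 dopamine stimulus is given and fluorescence is recorded for 3 more min.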
# D2 PAM-2: human D2 receptor positive allosteric modulation | P14416 | DiscoveRx D2 beta-arrestin cells, luminescence, 90 min; 100% = 57 uM dopamine signal | potentiation, % (concentration not given with the values) | 360,000 tested, 0.23% active; in the data active means potentiation above about 50%; inconclusive means mostly about 30% to 49%
#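 D2 cells co-treated with compound plus 50 nM dopamine (EC20) for 90 min at 37 deg C to detect potentiation. Beta-arrestin recruitment was read as enzyme-fragment luminescence after 1 h at ambient temperature. Full response was set by 57 uM dopamine.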
# D2 ag-1: agonists of human D2 dopamine receptor | P14416 | HEK293 T-REx D2 cells, calcium flux agonist mode | activation, % at 2 µM | 340,000 tested, 0.53% active;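 active means activation over 3 SD above normal in the single-dose calcium agonist read, cut at about 30% in these data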; further: 0% is about no effect
#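 Agonism scored from kinetic calcium signal (1 read/sec, 180 s) following compound pin transfer, after a 10 s baseline. Cells: HEK293 Trex line expressing inducible D2 receptor coupled to calcium, dye-loaded after overnight culture at 30 C.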
# D2 ag-2: human D2 receptor agonism in beta-arrestin assay; activation, % (test concentration not listed); 360,000 tested, 0.084% active; AID 624465; DiscoveRx PathHunter D2 beta-arrestin, luminescence, 90 min; 100% = 57 uM dopamine signal; in the data active means activation above about 40%; inconclusive means between about 15% and that limit
#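 DiscoveRx PathHunter D2 beta-arrestin cells (2,100/well) attached overnight, then compound-stimulated 90 min at 37 C in HBSS/10 mM HEPES/0.1% Tween-20 buffer; beta-galactosidase complementation read by luminescence after 1 h at ambient temperature. Dopamine 57 uM final (EC100) as control.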
# * marks the source's active call; other numbers are inactive results; ? = inconclusive; / = no result shown; ! = a repeat was not active. Shown are actives, neighbours in structure and some others; about 2.4% of the full set was active somewhere.
SMILES,D2 PAM-1,D2 antagonist,D2 PAM-2,D2 ag-1,D2 ag-2
Cc1ccc(-c2nc(CS(=O)(=O)CC(=O)NCc3cccc(F)c3)c(C)o2)cc1,7,12,-2,/,1
CCOc1ccc(C(=O)NCC(c2ccc(Cl)cc2)N2CCCCC2)cc1 (stereo not given),-23,/,/,-2,/
COC(=O)C1=C(C(=O)OC)SC(=C2C(=S)C(C)(C)N(C(=O)CC(C)C)c3ccccc32)S1,9,30*,-12,0,0
O=C(NCCN1CCN(c2ccccc2F)CC1)C1CCCN(S(=O)(=O)c2cnc[nH]2)C1 (stereo not given),12,20,67*,-1,15
Oc1ccc(C(=S)N2CCCCCC2)cc1,-3,37*,1,0,0
COc1ccccc1C1CCN(Cc2cccc([N+](=O)[O-])c2)CC1,-27,110*,-28,0,-2
CC(C)N(C(=O)Cn1cc(SCC(=O)Nc2ccccc2F)c2ccccc21)C(C)C,3,/,/,-1,/
O=C(CSc1nc2ccc(N3CCOCC3)cc2c(=O)n1CCc1ccccc1)NCC1CCCO1 (stereo not given),/,41*,6,1,14
O=C(OCc1cc(=O)n2nc(-c3cccs3)sc2n1)c1ccccc1,-3,/,/,-1,/
CN1CCN(CCCNC(=O)c2cn(C)c3ccc(S(=O)(=O)N(C)C)cc3c2=O)CC1,8,-12,-4,1,-1
O=C(Oc1ccc(Cl)c2cccnc12)N1CCCCC1,-2,8,-2,0,2
Cn1c(=O)n(CCCOc2ccc(Br)cc2)c2ccccc21,-19,32*,-27,1,-2
CN1CCN(C2Cc3cc(F)ccc3Sc3ccc(Cl)cc32)CC1 (stereo not given),/,/,-13,/,-4
O=C(c1cccs1)N1CCN(c2ccccc2)CC1,-2,31*,-4,0,-2
CCN(C(=O)c1cn(-c2ccc(OC)cc2)c(=O)c2ccccc12)c1cccc(Cl)c1,6,/,/,1,/
CN(C)S(=O)(=O)c1ccc(NC(=O)N2CCN(c3ccccc3)CC2)cc1,22,9,-6,3,-7
CCNc1c2c3c(cccc3n(C)c1=O)C(=O)c1ccccc1-2,-9,21,-5,112*,0
CCOC(=O)CSc1nc2ccccc2c(=O)n1-c1cccc(C)c1,-7,/,/,-2,/
O=C(Nc1ccccc1)c1ccccc1CCc1ccccc1,-4,32*,-12,1,-1
N#CCc1ccc(NC(=O)/C=C/c2ccc([N+](=O)[O-])o2)cc1,0,32*,-7,0,14
CCOc1ccc(-n2c(SCC(=O)N3CCOCC3)nc3c([nH]c4ccccc43)c2=O)cc1,-1,/,/,-2,/
Cc1cc(F)ccc1S(=O)(=O)N1CCCOC1CNC(=O)C(=O)NCCCN1CCOCC1 (stereo not given),-7,20,-23,32*,3
CCN1CCN(C2=CC3=CC(=C(C#N)C#N)CCC3CC2)CC1 (stereo not given),-33,79*,-11,142*,4
Cc1cccc(CSc2cn(CC(=O)N3CCOCC3)c3ccccc23)c1,0,35*,-7,0,-1
CC(=O)c1ccc(OCC(O)CN2CCN(Cc3ccc4c(c3)OCO4)CC2)cc1 (stereo not given),3,56*!,-6,2,-2
SMILES,D2 PAM-1,D2 antagonist,D2 PAM-2,D2 ag-1,D2 ag-2
CC(C)(C)c1ccc(OCC(=O)N/N=C/c2cc(Br)ccc2OC(=O)c2ccco2)cc1,0,34*,-11,1,-8
Fc1cccc(Cc2noc(CN3CCOCC3)n2)c1,-6,8,-11,0,-4
COc1ccc(OCC(=O)Nc2ccc(C(=O)OCc3cc(=O)n4nc(C)sc4n3)cc2)cc1,7,/,/,-1,/
FC(F)(F)c1cccc(CN2CCC(c3cc(-c4cccs4)n[nH]3)CC2)c1,-33,84*,-16,0,3
O=c1c2ccccc2[nH]c(=S)n1CCCN1CCN(c2ccccc2)CC1,5,-24,?,1,?
CCc1nc2nc(C)c(NS(=O)(=O)c3ccc(F)c(C)c3)c(=O)n2[nH]1,-1,/,/,0,/
CCn1c(C)cc(/C=C2/SC(=S)NC2=O)c1C,5,4,-11,6,0
O=C(CCCN=C1NS(=O)(=O)c2ccccc21)OCc1cc([N+](=O)[O-])cc2c1OCOC2,7,-8,-19,1,5
CCCNC(=O)CSC1=N/C(=C/c2ccc(F)cc2)C(=O)N1CC,9,35*,-13,0,-2
CC(=O)Nc1cc(-c2cccc(C(=O)NCCO)c2)cn2c(-c3cccc(C(F)(F)F)c3)cnc12,/,/,-5,/,-8
COc1ccc(N2CCN(C(=O)CCNS(=O)(=O)c3ccc(C)cc3)CC2)cc1,7,12,0,-1,-7
CCOC(=O)C1CCN(C/C=C/c2ccccc2OC)CC1,-20,18,-10,4,-4
Cc1cc(C)c(Cn2c3ccccc3c3cnn(CC(=O)NC4CCC(C)CC4)c(=O)c32)c(C)c1 (stereo not given),-5,/,/,0,/
Cc1nc(C)n(CC(C)C(=O)N2CCN(S(=O)(=O)c3ccccc3)CC2)n1 (stereo not given),-15,32*,-1,-1,-2
Nc1cc(Cl)nnc1Cl,8,36*,0,1,-2
COCCn1nnnc1CN1CCC(Cc2ccccc2)CC1,38*,2,-16,1,-1
COc1ccc(N(C(=O)/C=C\C(=O)Nc2ccc(Cl)cc2)C(C(=O)NCc2ccco2)c2ccc(C)cc2)cc1 (stereo not given),11,/,/,0,/
CC1(C)CC(NCCN2CCN(C3=CC(=C(C#N)C#N)CC(C)(C)C3)CC2)=CC(=C(C#N)C#N)C1,20,-1,-8,-1,-2
COc1ccc(CCCc2nnc(SCC(=O)Nc3cccc(C)c3)o2)cc1C,8,/,/,-2,/
CCn1cc2nc(SCC(=O)Nc3ccc(F)cc3F)n(Cc3ccccc3)c(=O)c2n1,9,32*,-9,0,-4
O=C(Nc1ccc2c(c1)C(=O)NC2=O)c1ccc(S(=O)(=O)N2CCCC2)cc1,-15,31*,0,0,0
COc1ccc(C(C)(C)C)cc1NC(=O)COC(=O)CSCc1c(C)noc1C,0,36*,-28,-1,-4
Cc1oc2ccc(O)c(CN(C)Cc3ccccc3)c2c1C(=O)Nc1ccccc1,-2,/,/,-1,/
Cc1ccc(-c2noc(-c3ccc(N4CCOCC4)c([N+](=O)[O-])c3)n2)cc1,-5,/,/,-1,/
COc1ccccc1CN1CCN(C2CCN(C(=O)Nc3ccccc3)CC2)C(=O)C1=O,-3,/,/,0,/
O=C1CCCN2N=C(SCC(=O)N3N=C(c4ccc(Br)cc4)CC3c3ccc(F)cc3)SC2=N1 (stereo not given),-2,15,-7,4,1
